We go through three compounds from PubChem BioAssay (NCATS).

Structures are written as SMILES. “And” between values parts separate entries of the source, which are not always exact repeats. Equal entries are not always repeated. Results filed as inconclusive are left out. The source made the active and inactive calls. Unless noted, calls follow the shape of the dose curve; as a rule, active = well fitted curve in either direction with a large enough effect (not every such curve was filed as active); inconclusive = small, poorly fitted or top-dose-only effect, or another doubt; inactive = flat fitted curve, though single readings scatter. Bounds are passed on as bounds.

Test [1] is described as follows: AP1 Signaling Pathway (AID 357).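 Also: ME-180 reporter cells stimulated with EGF at its EC50 level; % is scaled to controls: 0 for no effect and ±100 for the full control effect.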 To be noted: ME-180 AP-1-bla reporter, EGF-induced, beta-lactamase ratio, 5 h. Put shortly: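 In this screen, ME-180 cells in Opti-MEM with 0.5% dialyzed FBS received EC50 EGF and compound titrations for 5 h. AP-1 reporter beta-lactamase was detected via CCF4 ratio, giving AC50 for positive and negative modulators.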
For test [2], the target named is Cytochrome P450 1A2 (Homo sapiens) (UniProt P05177). Nature of the test: p450-cyp1a2 (AID 410; calls by dose curve;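 also: -100% = full effect of reference inhibitor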). To be noted: recombinant CYP1A2, luciferin-ME demethylation, luminescence; series mostly up to 57 µM. In outline:
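Luminescent readout of luciferin formed from Luciferin-ME by human CYP1A2; data normalized against complete inhibition by 57 uM furafylline. Enzyme 20nM, substrate 100uM at Km, 100mM KPO4 buffer, 60 min reaction at room temperature.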

A short description of test [3]: NFAT Signaling Pathway (AID 444).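 Also: carbachol stimulus at about its EC50 of 1 µM final; % is scaled to controls: 0 for no effect and ±100 for the full control effect.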 To be noted: Jurkat NFAT-bla M1, carbachol, beta-lactamase ratio, 5 h. Put shortly: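 Jurkat cells with NFAT-driven β-lactamase reporter and co-expressed M1 receptor, stimulated with carbachol (final 1 uM, ~EC50), compound titration, 5 h at 37 °C. CCF4 loaded 1 h at RT; 460/530 nm ratio gave %activity and AC50.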
Test [4] in a line: Stat Signaling Pathway (AID 446).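 Also: ME-180 cervical cancer cells given 40 pM IL-6 alongside compound; SIE-controlled beta-lactamase reporter measured as 460/530 nm FRET emission ratio; % is scaled to controls: 0 for no effect and ±100 for the full control effect.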 The settings on record: ME-180 SIE beta-lactamase reporter, IL-6 stimulated, 5 h. In outline:
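Screening format detects activators and inhibitors alike: ME-180 SIE-bla cells stimulated at 40 pM IL-6 for 5 hrs with compound, then dual-emission beta-lactamase read at 405 nm excitation.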

Test [5] concerns the target Mitogen-activated protein kinase 10 (Mus musculus) (UniProt Q61831). Nature of the test: JNK3 AlphaScreen Assay (AID 530).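 Also: kinase came from lysate of stimulated human HepG2 cells; signal reports phosphorylation of biotinylated GST-cJun 1-79 at Ser73 with 10 µM ATP; % is scaled to controls: 0 for no effect and ±100 for the full control effect.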 To be noted: JNK3 lysate, c-Jun phosphorylation; series mostly up to 57.1 µM. In outline:
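Pre-activated (IL-1β/TNFα) JNK3 in HepG2 lysates phosphorylates biotin-GST-cJun(1-79), 10 uM ATP; anti-phospho-cJun(Ser73) AlphaScreen read at room temperature, pH 7.6 Tris buffer. Compounds pre-incubated 15 min as titrations.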
(In Alpha technology, singlet oxygen from a donor bead excites a nearby acceptor bead.)

In test [6] the target is 3',5'-cyclic-AMP phosphodiesterase 4B (Homo sapiens) (UniProt Q07343). The test is described as follows: qHTS Assay for Inhibitors of PDE-IV (AID 607; active = well fitted activation curve with a large enough effect in the main read-out, with a control signal flat, not every such curve was filed as active; also: % of control where 0% means no effect). The settings on record: HEK293 ACTOne CNG channel cells, membrane potential fluorescence; series mostly up to 22.9 µM. In outline: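 The readout is membrane depolarisation from a cAMP-sensing CNG channel, detected with a potential dye at ex 535/em 590. Cells were HEK293-derived (endogenous PDE-IV) at 1000 cells/well, titrated up to 22.9 uM final.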
Sequence of 3',5'-cyclic-AMP phosphodiesterase 4B (Homo sapiens) (Q07343 whole entry, looked up): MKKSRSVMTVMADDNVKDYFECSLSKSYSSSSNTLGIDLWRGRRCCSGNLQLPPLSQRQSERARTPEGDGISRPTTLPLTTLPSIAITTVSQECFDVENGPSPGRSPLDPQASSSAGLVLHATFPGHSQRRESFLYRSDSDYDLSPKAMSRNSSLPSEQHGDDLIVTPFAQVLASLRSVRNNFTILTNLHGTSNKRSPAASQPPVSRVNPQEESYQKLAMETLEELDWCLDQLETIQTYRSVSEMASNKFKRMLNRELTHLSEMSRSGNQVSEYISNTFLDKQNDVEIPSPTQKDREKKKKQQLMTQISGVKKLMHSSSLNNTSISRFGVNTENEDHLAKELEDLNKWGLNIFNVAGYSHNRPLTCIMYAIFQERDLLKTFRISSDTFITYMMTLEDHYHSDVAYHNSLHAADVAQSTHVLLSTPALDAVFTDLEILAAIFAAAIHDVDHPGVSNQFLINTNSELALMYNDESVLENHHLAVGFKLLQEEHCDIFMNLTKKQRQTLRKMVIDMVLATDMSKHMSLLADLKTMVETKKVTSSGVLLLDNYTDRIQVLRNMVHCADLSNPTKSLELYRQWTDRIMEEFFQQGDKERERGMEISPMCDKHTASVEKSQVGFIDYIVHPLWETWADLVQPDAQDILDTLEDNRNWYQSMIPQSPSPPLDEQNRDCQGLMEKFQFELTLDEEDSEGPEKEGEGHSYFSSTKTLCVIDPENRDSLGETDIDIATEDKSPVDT
On the technique in general: In qHTS, concentration-response curves come from the screen itself.

Test [7] is described as follows: qHTS Assay for Lipid Storage Modulators (AID 1519; calls by dose curve). The settings on record: Drosophila S3 cells, BODIPY lipid droplet/cell ratio, laser cytometry, cells loaded with oleic acid; for activity change, negative = inhibition: at 25.7 µM (top of the series). In outline:
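Cells seeded at 5,000 per well were treated with compounds over a concentration series and loaded with oleic acid (400 uM, as added). Lipid droplet fluorescence (488 nm excitation, 500-530 nm channel) was read by laser-scanning cytometry and normalized to 20 uM Triacsin C.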

For test [8], the target named is Ubiquitin carboxyl-terminal hydrolase 1 (Homo sapiens) (UniProt O94782). The test is described as follows: Inhibitors of USP1/UAF1: Pilot qHTS (AID 504865; active = well fitted curve in the direction sought with a large enough effect; an effect the other way counts as inactive or inconclusive;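 also: rhodamine fluorescence freed from ubiquitin-rhodamine substrate followed over time; top concentration of the series differs between compounds; % is scaled to controls: 0 for no effect and ±100 for the full control effect; nearly all actives have a fitted effect of over 35% in size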). The settings on record: purified USP1/UAF1, Ub-rhodamine cleavage fluorescence; series mostly up to 54.9 µM. In outline:
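Enzyme-free wells gave the negative control, while test wells held 1nM USP1/UAF1 preincubated with compound for 15 min at room temperature. Ub-Rho at 150nM final started the reaction, and fluorescence at 480/540 nm was recorded kinetically.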

The target in test [9] is Glucocorticoid receptor (Homo sapiens) (UniProt P04150). The test is described as follows: GR-GFP Redistribution (AID 450;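 active = compounds whose dose series gives a full or clear partial fitted curve of increased nuclear translocation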; also: potency is read from the fitted curve at half-maximal effect). To be noted: U2OS GR-GFP nuclear translocation, laser cytometry, 2 h.
Sequence of Glucocorticoid receptor (Homo sapiens) (P04150 whole entry, looked up): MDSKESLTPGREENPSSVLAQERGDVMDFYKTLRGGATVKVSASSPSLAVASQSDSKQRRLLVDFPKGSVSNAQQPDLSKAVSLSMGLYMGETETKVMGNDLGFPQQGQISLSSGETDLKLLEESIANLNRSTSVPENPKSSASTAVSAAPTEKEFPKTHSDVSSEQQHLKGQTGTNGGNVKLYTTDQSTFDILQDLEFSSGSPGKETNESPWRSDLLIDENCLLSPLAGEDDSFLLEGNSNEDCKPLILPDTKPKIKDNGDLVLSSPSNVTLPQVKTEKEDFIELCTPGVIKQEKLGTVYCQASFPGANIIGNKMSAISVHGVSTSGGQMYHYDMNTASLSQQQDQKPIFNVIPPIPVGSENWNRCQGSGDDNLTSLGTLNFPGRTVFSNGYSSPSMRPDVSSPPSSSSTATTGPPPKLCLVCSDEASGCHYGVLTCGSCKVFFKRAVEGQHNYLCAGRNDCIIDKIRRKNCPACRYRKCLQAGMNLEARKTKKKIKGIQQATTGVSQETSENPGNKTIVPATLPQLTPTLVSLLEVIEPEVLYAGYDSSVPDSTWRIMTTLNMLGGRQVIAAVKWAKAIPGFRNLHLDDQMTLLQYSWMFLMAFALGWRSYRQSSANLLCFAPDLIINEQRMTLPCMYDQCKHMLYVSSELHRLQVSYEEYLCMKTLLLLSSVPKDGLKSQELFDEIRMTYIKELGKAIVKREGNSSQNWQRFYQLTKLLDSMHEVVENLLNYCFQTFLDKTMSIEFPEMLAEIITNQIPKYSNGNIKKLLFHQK
For test [10] the target is unchanged. Nature of the test: GR-EFC Redistribution (AID 451; calls by dose curve; also: potency is read from the fitted curve at half-maximal effect). To be noted: CHO-K1 GR-EFC translocation, beta-gal luminescence, 2 h. Put shortly:
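CHO-K1 cells expressing nuclear EA and GR-ED fragments of b-gal; compounds titrated up to 46 uM final, 2 h at 37 C. GR nuclear translocation read as complemented b-gal luminescence after 1 h RT detection.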

For test [11], the target named is Guanine nucleotide-binding protein G(i) subunit alpha-1 (Homo sapiens) (UniProt P63096). The test is described as follows: qHTS Assay for Inhibitors of RGS12 GoLoco Motif Activity (Green Fluorophore) (AID 879; active = well fitted curve in the direction sought with a large enough effect; an effect the other way counts as inactive or inconclusive;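 also: 0% = labeled peptide with Gαi1 and full inhibition = labeled peptide alone without protein; negative values mean loss of peptide binding seen as reduced polarization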). To be noted: Galphai1/FITC-RGS12 GoLoco peptide, fluorescence polarization; series mostly up to 57.1 µM. Put shortly:
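Fluorescence polarization assay: 50 nM Gαi1 with 10 nM FITC-labeled RGS12 GoLoco peptide in 10 mM Tris pH 7.5, 150 mM NaCl, 0.1 mM GDP, 0.05% NP40, 10 min at room temperature with compound.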

Test [12] deals with Pyruvate kinase (Leishmania mexicana) (UniProt Q27686). Nature of the test: qHTS Validation Assay for Inhibitors of Leishmania Mexicana Pyruvate Kinase (AID 945; active = well fitted curve in the direction sought with a large enough effect; an effect the other way counts as inactive or inconclusive;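 also: 0% = DMSO only neutral control wells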). To be noted: purified L. mexicana pyruvate kinase, enzyme activity, E451W mutant enzyme; series mostly up to 57.5 µM. In outline:
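The enzyme is a highly purified E451W mutant of LmPYK used at 0.2 nM. It converts 0.5 mM PEP and 0.1 mM ADP over 1 h at room temperature; product ATP is quantified by luciferase luminescence relative to DMSO controls.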

The target of test [13] is Pyruvate kinase PKM (Homo sapiens) (UniProt P14618). The test is described as follows: qHTS Assay for Activators of Human Muscle Pyruvate Kinase (AID 954; active = well fitted curve in the direction sought with a large enough effect, not every such curve was filed as active;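 also: 0% = uninhibited enzyme and -100% = no enzyme or full thiadiazolimine inhibition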). To be noted: purified human muscle pyruvate kinase, luciferase-coupled luminescence, 1 h; series mostly up to 57.5 µM. In outline:
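Reaction: 0.1 nM purified PKM2 with 0.5 mM phosphoenolpyruvate and 0.1 mM ADP, room temperature, 1 h. Readout: luciferase-based ATP luminescence after stop reagent. Activators judged against a 0.3 nM enzyme column.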

For test [14], the target named is alpha-glucosidase (Oryza sativa, rice) (UniProt Q653V4). Nature of the test: Counterscreen for Glucocerebrosidase Inhibitors: qHTS Assay for Rice alpha-Glucosidase at pH 5.0 (AID 997; active = well fitted curve in the direction sought with a large enough effect; an effect the other way counts as inactive or inconclusive;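 also: 0% = full activity with enzyme and -100% = basal without enzyme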). To be noted: rice alpha-glucosidase enzyme activity; series mostly up to 76.9 µM. In outline:
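Rice alpha-glucosidase (4 nM final) with 400 uM 4-methylumbelliferyl-alpha-D-glucopyranoside in citrate buffer pH 5.0, 20 min at room temperature, stopped at pH 10; fluorescence 365/440 nm, compounds 0.7 nM–77 uM, AC50 from Hill fits.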
(Counterscreens check selectivity or assay interference.)

[15] abbreviates: measured here: cell count channel max response.
Where [16] appears, read: measured here: lipid channel max response.

Sequence of Cytochrome P450 1A2 (Homo sapiens) (P05177 whole entry, looked up): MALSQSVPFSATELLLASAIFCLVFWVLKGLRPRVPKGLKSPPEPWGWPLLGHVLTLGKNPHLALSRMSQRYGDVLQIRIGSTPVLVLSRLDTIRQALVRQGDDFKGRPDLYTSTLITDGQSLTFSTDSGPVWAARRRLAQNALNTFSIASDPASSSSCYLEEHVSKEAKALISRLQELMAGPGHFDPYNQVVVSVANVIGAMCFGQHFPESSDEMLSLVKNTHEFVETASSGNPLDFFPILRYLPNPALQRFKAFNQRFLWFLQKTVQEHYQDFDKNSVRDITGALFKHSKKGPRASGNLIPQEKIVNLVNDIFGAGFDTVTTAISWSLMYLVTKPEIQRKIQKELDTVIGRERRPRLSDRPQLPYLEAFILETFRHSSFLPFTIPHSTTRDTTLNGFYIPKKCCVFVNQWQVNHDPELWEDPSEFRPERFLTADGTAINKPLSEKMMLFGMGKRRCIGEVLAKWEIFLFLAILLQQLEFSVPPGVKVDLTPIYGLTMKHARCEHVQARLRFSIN
Sequence of Pyruvate kinase (Leishmania mexicana) (Q27686 2-499 E452W): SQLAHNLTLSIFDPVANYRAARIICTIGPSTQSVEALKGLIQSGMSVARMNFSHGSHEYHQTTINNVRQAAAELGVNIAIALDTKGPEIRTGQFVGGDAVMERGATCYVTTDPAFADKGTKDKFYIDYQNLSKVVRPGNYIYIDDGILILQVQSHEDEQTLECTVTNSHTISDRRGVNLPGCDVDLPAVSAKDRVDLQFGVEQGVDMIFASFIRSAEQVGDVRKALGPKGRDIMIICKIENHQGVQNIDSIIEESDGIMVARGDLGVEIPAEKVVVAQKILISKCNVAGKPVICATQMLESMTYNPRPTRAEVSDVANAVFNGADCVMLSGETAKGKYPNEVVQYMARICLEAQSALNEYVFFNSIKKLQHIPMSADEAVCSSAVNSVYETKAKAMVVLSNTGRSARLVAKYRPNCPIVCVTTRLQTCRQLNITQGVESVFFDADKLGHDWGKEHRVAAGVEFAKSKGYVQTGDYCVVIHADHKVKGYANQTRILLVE
Sequence of Pyruvate kinase PKM (Homo sapiens) (P14618 whole entry, looked up): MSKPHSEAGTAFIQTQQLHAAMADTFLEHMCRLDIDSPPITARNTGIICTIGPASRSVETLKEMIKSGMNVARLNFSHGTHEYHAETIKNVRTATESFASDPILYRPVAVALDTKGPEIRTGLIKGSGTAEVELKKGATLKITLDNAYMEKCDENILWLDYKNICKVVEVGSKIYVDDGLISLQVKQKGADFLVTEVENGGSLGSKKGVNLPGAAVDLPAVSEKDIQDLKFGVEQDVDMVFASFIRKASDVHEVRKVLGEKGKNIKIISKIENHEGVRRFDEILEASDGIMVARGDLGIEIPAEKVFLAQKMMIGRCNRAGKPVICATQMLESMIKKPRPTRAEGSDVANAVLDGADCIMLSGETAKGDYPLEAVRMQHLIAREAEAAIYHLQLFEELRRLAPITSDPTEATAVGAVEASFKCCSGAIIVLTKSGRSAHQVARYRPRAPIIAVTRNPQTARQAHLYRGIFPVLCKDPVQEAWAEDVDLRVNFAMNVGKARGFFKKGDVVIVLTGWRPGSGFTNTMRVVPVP
Sequence of Ubiquitin carboxyl-terminal hydrolase 1 (Homo sapiens) (O94782 whole entry, looked up): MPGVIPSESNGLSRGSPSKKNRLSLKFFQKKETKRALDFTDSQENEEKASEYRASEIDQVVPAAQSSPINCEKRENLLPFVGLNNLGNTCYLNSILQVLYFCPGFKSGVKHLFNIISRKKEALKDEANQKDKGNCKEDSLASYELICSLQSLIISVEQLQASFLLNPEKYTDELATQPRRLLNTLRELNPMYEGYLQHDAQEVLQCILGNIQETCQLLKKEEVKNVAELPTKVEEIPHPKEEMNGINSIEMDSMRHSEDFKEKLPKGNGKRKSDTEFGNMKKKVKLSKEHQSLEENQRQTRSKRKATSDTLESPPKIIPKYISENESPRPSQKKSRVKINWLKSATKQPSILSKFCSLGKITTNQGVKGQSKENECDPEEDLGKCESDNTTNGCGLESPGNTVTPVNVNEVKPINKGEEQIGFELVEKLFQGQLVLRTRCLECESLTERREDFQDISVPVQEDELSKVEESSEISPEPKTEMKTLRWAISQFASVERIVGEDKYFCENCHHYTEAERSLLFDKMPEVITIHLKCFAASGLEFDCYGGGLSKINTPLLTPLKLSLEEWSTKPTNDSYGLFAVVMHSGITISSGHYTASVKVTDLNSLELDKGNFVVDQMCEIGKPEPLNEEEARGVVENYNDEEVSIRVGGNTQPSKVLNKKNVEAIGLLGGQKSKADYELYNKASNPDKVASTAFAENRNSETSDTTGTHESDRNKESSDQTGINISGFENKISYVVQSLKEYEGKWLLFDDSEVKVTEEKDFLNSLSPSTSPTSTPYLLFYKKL
Sequence of Guanine nucleotide-binding protein G(i) subunit alpha-1 (Homo sapiens) (P63096 whole entry, looked up): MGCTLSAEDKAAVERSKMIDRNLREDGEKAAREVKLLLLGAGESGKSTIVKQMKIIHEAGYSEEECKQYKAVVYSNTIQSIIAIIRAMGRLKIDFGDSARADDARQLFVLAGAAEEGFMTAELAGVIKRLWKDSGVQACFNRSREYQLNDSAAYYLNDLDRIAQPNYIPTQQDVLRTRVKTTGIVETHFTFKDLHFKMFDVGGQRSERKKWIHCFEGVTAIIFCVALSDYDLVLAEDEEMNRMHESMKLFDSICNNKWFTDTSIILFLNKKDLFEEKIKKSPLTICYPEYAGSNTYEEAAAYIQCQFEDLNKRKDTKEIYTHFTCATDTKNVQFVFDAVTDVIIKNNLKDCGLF

Regarding `CN(Cc1cnc2nc(N)nc(N)c2n1)c1ccc(C(=O)N[C@H](CCC(=O)O)C(=O)O)cc1`, the activity change, negative = inhibition in test [1] (at 17.2 µM (top of the series)) is 13.9% (inactive); in test [1] (at 38 µM (top of the series)), 2.91% (inactive) and 5.9% (inactive); in test [3] (at 17.2 µM (top of the series)), -38.1% (inactive); in test [3] (at 38 µM (top of the series)), -4.84% (inactive) and 12.6% (inactive); in [7], 0.922% (inactive). Besides, the Potency entry in test [2], in [5] and in test [6] was “inactive” throughout. Also, the activity, negative = inhibition is 8.48% (inactive) in test [4] (at 17.2 µM (top of the series)); -1.61% (inactive) and 15.7% (inactive) in test [4] (at 38 µM (top of the series)). The max response in [7] (setting [15]) is -1.52%; in [7] (setting [16]) it was -2.14%.

For the compound `C[C@@]12CCC(=O)C=C1CC[C@@H]1[C@@H]2[C@H](O)C[C@]2(C)[C@@H]1CC[C@]2(O)C(=O)CO`, the activity change, negative = inhibition is 1.82% (inactive) in test [1] (at 17.2 µM (top of the series)); 1.86% (inactive) in test [1] (at 38 µM (top of the series)); -9.51% (inactive) in test [3] (at 17.2 µM (top of the series)); -0.823% (inactive) in [3] (at 38 µM (top of the series)); -5.23% (inactive) in test [7]. Besides, the Potency entry in [2], in [5], in [6] and in test [8] was “inactive” throughout. For the same compound, the activity, negative = inhibition is -0.993% (inactive) in [4] (at 17.2 µM (top of the series)) and -22.1% (inactive) in test [4] (at 38 µM (top of the series)). Also, the max response in test [7] (setting [15]) was -11.2%; in [7] (setting [16]), -16.6%.

On to `O=C(O)CNC(=O)[C@@H](CS)Cc1ccccc1`, for which the activity change, negative = inhibition in [1] (at 17.2 µM (top of the series)) was 1.14% (inactive); in test [1] (at 38 µM (top of the series)), -1.37% (inactive); in test [3] (at 17.2 µM (top of the series)), 3.12% (inactive); in test [3] (at 38 µM (top of the series)), -2.03% (inactive); in test [7], -1.09% (inactive). The Potency entry in test [2], in test [5], in [6] and in test [11] was “inactive” in each case. Besides, the results for the activity, negative = inhibition in test [4] (at 17.2 µM (top of the series)) and in test [4] (at 38 µM (top of the series)) were 14.5% (inactive) and 26.3% (inactive), respectively. Further, the Potency in test [9] is > 46 µM (inactive) and > 20.6 µM (inactive); in test [10] it was > 46 µM (inactive) and > 20.6 µM (inactive). Moreover, the outcome in test [12], in [13] and in [14] was inactive. Moreover, the figures for the max response in [7] (setting [15]) and in test [7] (setting [16]) were -2.84% and -4.92%, respectively.
